Compounds with a hit are over-represented: about 8.2% of the library has one in this group of screens.
ELG1 repair inh: qHTS screen for small molecules that inhibit ELG1-dependent DNA repair in human embryonic kidney (HEK293T) cells expressing luciferase-tagged ELG1 | AID 504467, 2011 | Potency, µM (top dose mostly 46.1 µM), for inactives: at the highest dose activity change, negative = inhibition, most hits filed as inhibitors | HEK293T ELG1-luciferase reporter, luminescence, 16 h; DNA damage induced by 5-fluorouridine | 2.3% of 330,000 active; also: % is scaled to controls: 0 for no effect and ±100 for the full control effect; nearly all actives have a fitted effect of over 55% in size
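Cells (2,000 per well) received 5-fluorouridine plus test compound or DMSO and were incubated 16 hr at 37 °C, 5% CO2. Luciferase activity was read by luminescence 30 min after ONE-Glo addition; signal suppression marked inhibition of damage-induced ELG1 function.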
SW480 rerep: A quantitative high throughput screen for small molecules that induce DNA re-replication in SW480 colon adenocarcinoma cells; SW480 DNA re-replication, Hoechst DNA content imaging, 48 h; Potency, µM (doses to about 46.1 µM), inactives show at the top dose re-replication activation, hits mostly activators; 1.8% of 340,000 active; AID 624297, 2012; also: % of control where 0% means no effect; nearly all actives have a fitted effect of over 55% in size
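250 cells/well; 23 nL cpd via pin tool; 48 hr, 37 C, 5% CO2; Hoechst 40 min; imager read of total nuclear intensity, ex 405/em 500-530 nm.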
KB-V1 MDR tox: qHTS assay for MDR1-selective chemotherapeutics: Primary screen using the drug-selected MDR subline cells KB-V1; KB-V1 MDR cells viability, CellTiter-Glo, 72 h; Potency, µM (titrated, usually from 46.1 µM), actives largely listed as cytotoxic; 3.4% of 400,000 active; also: % is scaled to controls: 0 for no effect and ±100 for the full control effect; nearly all actives have a fitted effect of over 60% in size
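In this primary screen, KB-V1 cells overexpressing P-gp are incubated with library compounds (lowest to highest concentration) for 72 h at 37 degrees C before a luminescent ATP viability read.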
MCF10A rerep: A quantitative high throughput screen for small molecules that induce DNA re-replication in MCF 10a normal breast cells; MCF 10A DNA re-replication, Hoechst nuclear intensity, 48 h; Potency, µM (doses to about 46.1 µM), inactives show top-dose activity, positive = re-replication, most hits filed as activators; 2.9% of 350,000 active; also: % of control where 0% means no effect; nearly all actives have a fitted effect of over 50% in size
KB-3-1 tox: qHTS assay for MDR1-selective chemotherapeutics: Primary screen using the parental adenocarcinoma cell KB-3-1 | KB-3-1 viability, CellTiter-Glo ATP luminescence, 72 h | Potency, µM (titrated, usually from 46.1 µM), actives largely listed as cytotoxic | 1.4% of 400,000 active; also: % is scaled to controls: 0 for no effect and ±100 for the full control effect; nearly all actives have a fitted effect of over 60% in size
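72 h, 37 °C compound treatment of KB-3-1 parental cells; CellTiter-Glo added, 10 min, luminescence read. Data corrected against DMSO-only plates and normalized before curve fitting.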
An asterisk follows results filed as active; i = inactive; ? = inconclusive; / = not tested or not shown; ! = not confirmed by another sample; [ ] = remark or other dose. Calls follow the shape of the dose curve; as a rule, active = well fitted curve in the direction sought with a large enough effect; inconclusive = small, poorly fitted or top-dose-only effect, or another doubt; inactive = no such curve, though single readings can be large; an effect the other way counts as inactive or inconclusive. Potency is read from the fitted curve at half-maximal effect.

SMILES	ELG1 repair inh	SW480 rerep	KB-V1 MDR tox	MCF10A rerep	KB-3-1 tox
CCN(CC)CCOC(=O)C(C)(c1ccccc1)c1ccccc1	/	0.9%	/	?	/
CN(C)C(=S)SC(=S)N(C)C	/	2.66µM*	/	3.2%	/
COc1ccc(NC(=O)c2cn(CCC#N)nc2-c2ccc(OC)c(OC)c2)cc1	1.6%	-42.8%	i	6.51µM*	i
CCOP(=O)(Cc1ccccc1)OCC	23.1%	-3.7%	i	-35.8%	i
O=C(Nc1nccs1)c1c(O)c2c(n(Cc3ccco3)c1=O)CCCC2	?	-14.2%	11.6µM*	9.7%	?
C[C@H]1CCC/C=C/[C@@H]2C[C@H](O)C[C@H]2[C@@H](O)/C=C/C(=O)O1	/	?	0.184µM*	4.6%	0.184µM*
NP(N)(=O)NC(=O)c1ccc(F)cc1	/	4.9%	/	-1.0%	/
COc1ccc(NC(=O)Cn2c3ccccc3c3nc4n(c(=O)c32)CCS4)cc1	?	-1.0%	i	20.6µM*	i
CCS(=O)(=O)N1CCCC(C(=O)N2CCC3(CC2)OCCO3)C1 (centres undefined)	?	-5.2%	i	1.5%	i
O=C(c1ccc(C(F)(F)F)cc1)C1CCCN(C2CCSCC2)C1 (centres undefined)	-14.0%	5.17µM*	?	-2.3%	i
CN(C)CC(C(=O)Cc1ccccc1)c1ccccc1 (centres undefined)	/	4.61µM*	?	13µM*	8.2µM*
COc1ccc(CNCCc2c(C)[nH]c3ccc(OC(F)(F)F)cc23)c(OC)c1	1.03µM*	?	7.31µM*	20.6µM*	?
C[C@@H](Cc1ccccc1)NCCC(c1ccccc1)c1ccccc1	/	10.9%[20.6 µM]	/	7.2%[20.6 µM]	/
CC(C)c1ccc(Oc2cccc3c2S(=O)(=O)N(C2CCCC2)CC(COCc2ccccc2)O3)cc1 (centres undefined)	/	-13.2%[9.22 µM]	i	-52.0%	i
CCCCn1c(=O)c(C(=O)NCc2ccc(Cl)cc2)c(O)c2ccccc21	-19.5%	?	i	?	i
CC(=O)O/C(=C1\CC2C3CC=C4CC(OC(C)=O)CCC4(C)C3CCC2(C)C1=O)C(F)(F)F (centres undefined)	/	-2.3%	10.3µM*	?	?
COCCNC(=O)c1c(NC(=O)c2ccco2)n(Cc2ccccc2)c2nc3ccccc3nc12	?	2.59µM*	i	?	i
CCOC(=O)[C@]12Cc3cc(Cl)ccc3[C@H]1N(C)C(=O)c1ccccc12	/	/	i	/	?
C[n+]1c2cc(N)ccc2cc2ccc(N)cc21	/	-158.0%	16.4µM*	2.5%	10.3µM*
O=C1CC(N2CCC(n3c(=O)[nH]c4ccccc43)CC2)C(=O)N1c1ccc(F)cc1 (centres undefined)	7.1%	-0.5%	i	1.9%	i
Cc1ccc2cc(C=C(C#N)C#N)c(Cl)nc2c1	-23.5%	?	?	7.31µM*	?
O=C(CCc1ccccc1)N1Cc2cc(N3CCOCC3)ccc2-n2nncc2C1	/	/	i	/	i
CC(C)OP(=O)(OC(C)C)C(Nc1ccccc1)c1cccc2c1OCO2 (centres undefined)	?	6.3%	?	1.7%	i
N#CCCN(C(=O)COC(=O)c1ccc2c(c1)NC(=O)CS2)c1ccc2c(c1)OCCO2	?	-1.6%	i	6.2%	i
NC(=O)CN1CC(O)CC1=O (centres undefined)	/	-2.0%	/	0.6%	/
SMILES	ELG1 repair inh	SW480 rerep	KB-V1 MDR tox	MCF10A rerep	KB-3-1 tox
N#Cc1ccccc1NC(=O)c1cccn(Cc2ccccc2)c1=O	/	/	i	/	i
CCCCCSc1cc(OC)c(CCN)cc1OC	16.5%	16.4µM*	?	?	20.6µM*
CCOC(=O)Cc1csc(NC(=O)c2c(O)c3ccccc3n(CCC(C)C)c2=O)n1	?	24.8%	8.2µM*	7.3%	?
Cc1nn(Cc2ccccc2Cl)c(Cl)c1C(=O)OCC(=O)NC(=O)NC1CCCCC1	-0.9%	-11.2%	16.4µM*	?	i
Cc1[nH]c2ccccc2c1C(=O)CN1CC=C(c2ccccc2)CC1	-2.0%	?	i	18.4µM*	?
C/C(=N\NC(N)=S)C12CC3CC(CC(C3)C1)C2	?	25.9µM*	i	7.31µM*	i
COc1cc2c(cc1OC)-c1c(OC)c(OC)c(OC)c3ccnc(c13)C2=O	6.51µM*	8.2µM*	?	?	i
Cc1cccc(C)c1-n1nnnc1C(c1ccccc1OC(F)(F)F)N1CCC(n2c(=O)[nH]c3ccccc32)CC1 (centres undefined)	/	/	i	/	23.1µM*
COc1cccc(Cn2c(-c3cccs3)noc2=O)c1	1.5%	-24.6%	?	?	i
CC(C)(C)c1cc(C=C(C#N)C#N)cc(C(C)(C)C)c1O	-29.2%	-44.7%	1.03µM*	?	1.3µM*
CCCCC(CC)COP(=O)(OCC(CC)CCCC)OCC(CC)CCCC (centres undefined)	?	?	?	9.7%	?
O=C(c1cc(C(=O)NCc2ccc(Cl)cc2)c(=O)n(Cc2ccc(Cl)cc2)c1)c1cc(F)ccc1O	?	11.2%	7.31µM*	11.3%	?
C=C1C(O)[C@@H]2O[C@]3(CC[C@H](/C=C/C(C)[C@@H]4CC(C)=CC5(O[C@H](C[C@@](C)(O)C(=O)O)CCC5O)O4)O3)CC[C@H]2O[C@@H]1C(O)CC(C)[C@H]1OC2(CCCCO2)CCC1C (some centres undefined)	0.0517µM*	-17.9%	i	?	?
COc1ccc(NS(=O)(=O)c2ccc3c(c2)oc(=O)n3C)cc1Cl	-4.9%	-26.6%	?	8.0%	i
OC(c1cccc(Cl)c1)(c1cccc(Cl)c1)C1CN2CCC1CC2 (centres undefined)	?	6.9%	?	?	?
CN1CCN(c2ncnc3ccc(Br)cc23)CC1	9.2µM*	-5.4%	i	-2.6%	i
CCOC(=O)c1ccc(NC(c2ccc(N(C)C)cc2)P(=O)(OC(C)C)OC(C)C)cc1 (centres undefined)	-20.5%	?	i	?	i
CN1CCC(N(C)c2ncnc3ccc(Br)cc23)CC1	?	3.9%	i	7.9%	i
C=C1C=C(C(F)F)n2ncc(C(=O)NCc3ccccc3F)c2N1	/	/	i	/	?
COc1ccc(-c2nn(CCC#N)cc2C(=O)Nc2ccccc2)cc1OC	0.8%	-5.6%	i	-1.7%	i
CC(C)CCNC(=O)Cn1c(=O)oc2cc(S(=O)(=O)N3CCc4ccccc43)ccc21	?	12.6%	i	3.5%	i
C[C@@H]1O[C@H](O[C@@H]2C=C3CC[C@H]4[C@@H](CC[C@]5(C)[C@@H](c6ccc(=O)oc6)CC[C@]45O)[C@@]3(C)CC2)[C@@H](O)[C@H](O)[C@@H]1O	/	?	/	-3.1%[20.6 µM]	/

Screens from PubChem.
